# Experimental data published in article PMC5540273 (PLoS ONE, 2017).
# Legend:
# Settings in all cases: concentration: 1 μM, replicates: in singlicate; n = 1
# [1] = test system: JAK1(JH2domain-pseudokinase)
# [2] = test system: JAK2(JH1domain-catalytic)
# [3] = test system: JAK3(JH1domain-catalytic)
# JNK1 = test system: T1, JNK1
# T1 construct: gene MAPK8
# JNK2 = test system: T2, JNK2
# T2 construct: gene MAPK9
# JNK3 = test system: T3, JNK3
# T3 construct: gene MAPK10
# KIT-autoinhibited = test system: KIT-autoinhibited
# KIT = test system: KIT
# LATS1 = test system: LATS1
# LATS2 = test system: LATS2
# LCK = test system: LCK
# LIMK1 = test system: LIMK1
# LIMK2 = test system: LIMK2
# LKB1 = test system: T4, LKB1
# T4 construct: gene STK11
# LOK = test system: T5, LOK
# T5 construct: gene STK10
# LRRK2 = test system: LRRK2
# LTK = test system: LTK
# LYN = test system: LYN
# LZK = test system: T6, LZK
# T6 construct: gene MAP3K13
# MAK = test system: MAK
# 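Further: KINOMEscan kinase panel screen.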
SMILES,%Inh [1] [%],%Inh [2] [%],%Inh [3] [%],%Inh (JNK1) [%],%Inh (JNK2) [%],%Inh (JNK3) [%],%Inh (KIT-autoinhibited) [%],%Inh (KIT) [%],%Inh (LATS1) [%],%Inh (LATS2) [%],%Inh (LCK) [%],%Inh (LIMK1) [%],%Inh (LIMK2) [%],%Inh (LKB1) [%],%Inh (LOK) [%],%Inh (LRRK2) [%],%Inh (LTK) [%],%Inh (LYN) [%],%Inh (LZK) [%],%Inh (MAK) [%]
COc1cccc(-c2nc(-c3ccccc3)[nH]c2-c2ccncc2)c1 [SB-610250],12,17,0,30,83,90,0,0,45,0,16,20,0,4,0,14,0,0,0,47
O=C(Nc1n[nH]c2cc(-c3cccs3)ccc12)C1CC1 [SB-731284],22,40,0,57,33,48,39,58,0,5,0,6,0,10,17,0,0,0,0,0
Cc1ccc(C)c(NC(=O)Nc2ccc(C)c(-c3ccc(C(=O)Nc4ccncc4)cc3)c2)c1 [GSK1398473],0,0,0,15,14,6,0,99.9,3,0,47,25,2,0,0,0,0,17,0,65
CC(C)NCC(Cc1ccccc1)NC(=O)c1cc(Br)c(-c2ccnc3[nH]ccc23)s1.Cl.Cl (stereo not drawn) [GSK1383281],0,71,82,28,12,12,0,50,100,70,11,0,11,0,0,0,0,0,0,34
Cl.Cl.NCC(NC(=O)c1cc(-c2cccnc2)c(-c2ccnc3[nH]ccc23)s1)c1ccccc1 (stereo not drawn) [GSK1323434],0,31,79,44,61,41,0,19,0,11,33,0,0,22,0,0,0,0,77,21
Nc1ncnc2scc(-c3ccc(NC(=O)Cc4cc(F)ccc4F)cc3)c12.O=C(O)C(F)(F)F [SB-731254-M],49,27,0,35,19,18,87,100,13,36,54,55,96,29,81,0,71,16,0,20
CC(C)c1nc(-c2ccc(F)c(NS(=O)(=O)c3c(F)cccc3F)c2)c(-c2ccnc(Nc3ccc(N4CCOCC4)nc3)n2)s1 [GSK1804250],0,4,69,32,70,77,0,97.8,0,0,99.6,100,100,0,99.3,9,6,93.8,58,24
COc1cc(Nc2nccc(N3CCC(NC(=O)Nc4ccc5c(c4)OCO5)C3)n2)cc(OC)c1OC (stereo not drawn) [GSK1379766],47,89,0,34,0,35,5,66,0,12,32,40,13,0,0,0,74,3,24,3
c1ccc(Oc2ccc(Nc3ccnc4cc(-c5ccc(CN6CCCCC6)o5)ccc34)cc2)nc1 [GW567143],0,2,0,22,30,7,8,96.5,0,0,88,0,0,6,39,35,0,6,12,4
